FMDV Renilla: antivirals against foot and mouth disease virus replicon; actives 0.32% (n = 120,000); FMDV replicon cells, Renilla luciferase signal; Potency, µM (top dose mostly 57.5 µM), for the others: top-dose activity change, negative = inhibition, most hits filed as inhibitors; also: nearly all actives have a fitted effect of over 55% in size
FMDV antiviral: shows antiviral activity against foot and mouth disease virus. FMDV antiviral cell assay, firefly luciferase signal. Potency, µM (doses to about 57.5 µM), for inactives: at the highest dose activity change, negative = inhibition, actives largely listed as inhibitors. actives 0.23% (n = 120,000). AID 1745856; also: nearly all actives have a fitted effect of over 60% in size
Numbers without * were called inactive; [ ] = dose if it differs, or a comment. The list is not random: actives were taken first. Their share in the collection is about 0.4%. Calls follow the shape of the full dose curve. % is scaled to controls: 0 for no effect and ±100 for the full control effect; potency is read from the fitted curve at half-maximal effect.

Results for COc1ccc(C(=O)Nc2nnc(SCc3cc(=O)c4cc(C)cc(C)c4[nH]3)s2)cc1 ?
FMDV Renilla: -10.1%; FMDV antiviral: 12.4%

What do the screens show for `COc1cccc(CNC(=O)Cn2ccc3cc(S(=O)(=O)N4CCCC4)ccc32)c1OC`?
FMDV Renilla: 18.0%; FMDV antiviral: -15.7%

How did COc1ccc2c(c1)c(C(C)=O)c(C)n2Cc1ccccc1 do in these assays?
FMDV Renilla: inconclusive; FMDV antiviral: 20µM*

Results for COc1ccccc1OCCn1cc(C(=O)C(F)(F)F)c2cc(Br)ccc21 ?
FMDV Renilla: -9.5%; FMDV antiviral: -3.2%

What do the screens show for `Cn1c(=O)c2c(ncn2CCCOc2ccccc2)n(C)c1=O`?
FMDV Renilla: -5.5%; FMDV antiviral: 9.9%

Results for Cc1nc(SC2=CS(=O)(=O)c3ccccc32)oc1C ?
FMDV Renilla: 31.2%; FMDV antiviral: 0.0%

How did COc1ccc(C)cc1NC(=O)Cn1c(=O)oc2cc(S(=O)(=O)N3CCCCCC3)ccc21 do in these assays?
FMDV Renilla: 3.3%; FMDV antiviral: -22.0%

How did O=C(Cc1ccc(F)cc1)N1CCC(c2nc3c(nnn3Cc3ccccc3F)c(=O)[nH]2)CC1 do in these assays?
FMDV Renilla: -5.8%; FMDV antiviral: -1.3%

Results for COc1cc(/C=C2\NC(=O)NC2=O)c(Br)cc1OCC(=O)O ?
FMDV Renilla: -8.0%; FMDV antiviral: -15.3%

What do the screens show for `CC(=O)N1c2ccccc2C(=O)C1N1CCN(c2cccc(C(F)(F)F)c2)CC1` (configuration not stated)?
FMDV Renilla: -16.7%; FMDV antiviral: -21.8%

How did COc1ccc(-c2nc(CNS(=O)(=O)c3ccc(F)cc3)cs2)cc1 do in these assays?
FMDV Renilla: -5.0%; FMDV antiviral: -4.8%

What do the screens show for `COc1ccccc1CCNC(=O)Cn1ccc2cc(S(=O)(=O)N3CCCCC3)ccc21`?
FMDV Renilla: 28.2µM*; FMDV antiviral: -18.1%

Results for COC(=O)c1ccc(NC(=O)CN(C)S(=O)(=O)c2ccc3c(c2)CCCC(=O)N3)cc1 ?
FMDV Renilla: 0.9%; FMDV antiviral: -3.0%

What do the screens show for `O=C(Nc1cccc(F)c1)c1nc2ccccc2nc1N1CCCCC1`?
FMDV Renilla: -1.7%; FMDV antiviral: -14.0%

Results for Cc1cccc(-c2nnc(SCC(=O)N3CCCCC3)o2)c1 ?
FMDV Renilla: 8.9%; FMDV antiviral: 130.8%

What do the screens show for `COC(=O)C1=CN(C(C)C)C=C(C(=O)OC)C1c1ccc(C)s1`?
FMDV Renilla: 15.2%; FMDV antiviral: 2.2%

How did Cc1ccccc1NC(=O)c1sc2nc3c(cc2c1N)CN(C(C)C)CC3 do in these assays?
FMDV Renilla: 14.1µM*; FMDV antiviral: inconclusive

How did Cc1ccccc1-n1c(/C=C/c2c(C)n(C)c3ccccc23)nc2ccccc2c1=O do in these assays?
FMDV Renilla: -11.6%; FMDV antiviral: 1.8%

Results for CCN1C(=O)c2ccccc2Sc2ccc(NC(=O)Cc3ccc(OC)c(OC)c3)cc21 ?
FMDV Renilla: -6.6%; FMDV antiviral: -2.7%

How did O=S(=O)(c1cccc(F)c1)N1CCC(Oc2ccc(-n3cnnn3)cc2)CC1 do in these assays?
FMDV Renilla: inconclusive; FMDV antiviral: 22.4µM*

What do the screens show for `Cc1cc(NCc2ccccc2Cl)n2cnnc2n1`?
FMDV Renilla: 15.8µM*; FMDV antiviral: inconclusive

Results for Cc1cc(C(C)(C)C)ccc1OC(=O)/C=C/c1cccs1 ?
FMDV Renilla: -3.3%; FMDV antiviral: 17.0%

What do the screens show for `Cc1cccc(Cn2c(NCCN3CCOCC3)nc3c2c(=O)n(C)c(=O)n3C)c1`?
FMDV Renilla: 4.3%; FMDV antiviral: 15.3%

How did COc1ccccc1NC(=O)c1ccc2c(c1)NC(=O)CS2 do in these assays?
FMDV Renilla: 9.9%; FMDV antiviral: 11.7%

Results for CCOc1ccc(CN2CCN(c3ncnc4sccc34)CC2)cc1 ?
FMDV Renilla: 0.891µM*; FMDV antiviral: 1.12µM*

Results for Cc1ccc(NC(=O)Cn2c(=O)oc3cc(S(=O)(=O)N4CCCCC4)ccc32)c(C)c1 ?
FMDV Renilla: 8.91µM*; FMDV antiviral: inconclusive

What do the screens show for `CC[C@@H]1CC2C3CCC4=C/C(=N/O)CC[C@]4(C)C3CC[C@]2(C)[C@H]1/C(C)=N/O` (some centres not stated)?
FMDV Renilla: -4.3%; FMDV antiviral: 20.6%

How did Cc1ccc(Nc2nc3nonc3nc2Nc2cccc(C(F)(F)F)c2)cc1Cl do in these assays?
FMDV Renilla: 2.24µM*; FMDV antiviral: inconclusive

Results for CC(C)c1ccc(C(=O)Cn2cnc3c2c(=O)n(C)c(=O)n3C)c(C(C)C)c1 ?
FMDV Renilla: 10µM*; FMDV antiviral: 10µM*

Results for N#CC1=C(N)Oc2c(c(=O)[nH]c3ccccc23)C1c1ccccc1 (configuration not stated) ?
FMDV Renilla: 3.6%; FMDV antiviral: 3.7%

How did O=C(CSc1nnc2c(=O)n(-c3ccccc3)ccn12)N1CCN(c2ccccc2F)CC1 do in these assays?
FMDV Renilla: -17.2%; FMDV antiviral: -20.6%

Results for Cc1ccc(NC(=O)c2ccc3c(c2)NC(=O)c2ccccc2S3)cc1 ?
FMDV Renilla: 6.31µM*; FMDV antiviral: inconclusive

Compound activity: PubChem BioAssay, National Center for Advancing Translational Sciences (NCATS)
